High-throughput results: PubChem BioAssay, National Center for Advancing Translational Sciences (NCATS)
VDR inh – Inhibitors of the vitamin D receptor (VDR): qHTS | Vitamin D3 receptor (Homo sapiens), P11473 | VDR-SRC2-3 peptide fluorescence polarization, 2 h | Potency, µM, without a hit: max response, negative = inhibition, actives largely listed as inhibitors | 400,000 compounds, 0.93% hits | AID 504847, 2011
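Signal is fluorescence polarization, reporting how far test compounds block the interaction of VDR with the SRC2-3 coregulator peptide after a 2 h room-temperature incubation.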
rTrxR1 inhibitor – qHTS Assay for Inhibitors of Mammalian Selenoprotein Thioredoxin Reductase 1 (TrxR1): qHTS; Potency, µM (top dose mostly 114 µM), inactives show top-dose activity change, negative = inhibition, usual class: inhibitors; 390,000 compounds, 1% hits; recombinant rTrxR1, NADPH fluorescence consumption, selenite substrate; note: nearly all actives have a fitted effect of over 65% in size
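Rat TrxR1 (90 nM in the dispensed reagent) was pre-reduced with 400 uM NADPH for 5 min at room temperature, then incubated with compound for 15 min. After 400 uM selenite was added, NADPH fluorescence (Ex 340/Em 450 nm) was followed for 8 min.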
KAT2A inh – qHTS Assay for Inhibitors of GCN5L2. GCN5L2 HAT assay, ThioGlo1 CoA-SH fluorescence. Potency, µM (series often up to 58.9 µM), inactives show at the top dose activity change, negative = inhibition, most hits filed as inhibitors. 390,000 compounds, 0.21% hits. AID 504327, 2011
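qHTS, 1536-well. 20nM enzyme, pH 7.5 HEPES/EDTA/Tween-20 buffer; 15 min compound preinc., RT. Start: 75uM H3(1-25), 70uM AcCoA, 50uM ThioGlo1. Read Ex340/Em540 at t=0 (autofluorescence flag) and t=20 min.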
Sfp inh – qHTS Assay for Inhibitors of Bacillus subtilis Sfp phosphopantetheinyl transferase (PPTase); 310,000 compounds, 3.5% hits; Potency, µM, for inactives: largest response in the series, negative = inhibition, usual class: inhibitors; 4'-phosphopantetheinyl transferase ffp (Bacillus subtilis), Q9F4F7; Biochemical Sfp PPTase activity, qHTS;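 note: the enzyme is Sfp with the accession as filed and its product quenches rhodamine fluorescence; 0% = enzyme reaction without inhibitor and -100% = no enzyme wells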
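Compounds were incubated with enzyme (final 15 nM) for 15 min at room temperature before substrate addition started the reaction. Fluorescence at 525 nm excitation, 598 nm emission was recorded immediately and after 30 minutes.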
TrxR1 substrate – qHTS Assay for Substrates of Mammalian Selenoprotein Thioredoxin Reductase 1 (TrxR1): qHTS; Potency, µM (top dose mostly 114 µM), inactives show at the top dose activity change, negative = substrate turnover; Thioredoxin reductase 1, cytoplasmic (Rattus norvegicus), O89049; 390,000 compounds, 0.01% hits; purified TrxR1 substrate turnover, NADPH consumption readout; note: nearly all actives have a fitted effect of over 50% in size
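Rat TrxR1, dispensed at 90 nM, was prereduced with 400 uM NADPH (final) for 5 min at ~22 deg C, then incubated with compound 15 min before 400 uM selenite. A first-read NADPH fluorescence drop versus no-compound background flagged substrates.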
GLS inh – qHTS for Inhibitors of Glutaminase (GLS); Glutaminase kidney isoform, mitochondrial (Homo sapiens), O94925; GLS enzymatic activity, qHTS titration; Potency, µM (doses to about 45.5 µM), without a hit: top-dose activity change, negative = inhibition, most hits filed as inhibitors; 410,000 compounds, 0.21% hits
Target sequence (O94925 whole entry, looked up, canonical isoform): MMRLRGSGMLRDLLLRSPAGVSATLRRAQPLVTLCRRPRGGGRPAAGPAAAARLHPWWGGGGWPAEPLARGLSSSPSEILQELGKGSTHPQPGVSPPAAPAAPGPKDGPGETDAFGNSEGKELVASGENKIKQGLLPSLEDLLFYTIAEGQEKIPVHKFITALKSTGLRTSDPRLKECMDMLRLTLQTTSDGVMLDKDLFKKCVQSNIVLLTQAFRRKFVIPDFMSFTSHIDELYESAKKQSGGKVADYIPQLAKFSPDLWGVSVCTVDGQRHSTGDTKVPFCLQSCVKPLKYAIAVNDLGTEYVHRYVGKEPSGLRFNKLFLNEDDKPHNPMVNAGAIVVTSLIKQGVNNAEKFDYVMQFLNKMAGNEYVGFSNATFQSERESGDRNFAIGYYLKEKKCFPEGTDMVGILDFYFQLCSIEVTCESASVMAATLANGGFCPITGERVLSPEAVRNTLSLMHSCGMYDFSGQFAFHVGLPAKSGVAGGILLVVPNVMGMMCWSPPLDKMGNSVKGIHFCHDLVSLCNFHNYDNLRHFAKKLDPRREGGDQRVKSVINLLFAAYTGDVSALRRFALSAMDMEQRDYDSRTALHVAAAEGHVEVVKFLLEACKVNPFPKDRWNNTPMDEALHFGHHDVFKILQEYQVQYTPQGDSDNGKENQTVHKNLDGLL
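Compounds were pin-transferred onto hKGA, after which L-glutamine (1 mM solution) and a detection mix of glutamate oxidase, HRP and Amplex Red were added. Initial and 30 min RT fluorescence reads were collected.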
* = called active by the depositor; ? = inconclusive; . = no result given; [ ] = remark or other dose. Only some compounds are listed: those with a hit (about 3.8% of all), similar ones and a draw of the others. Calls come from the whole dose curve; as a rule, active = well fitted curve in the direction sought with a large enough effect; inconclusive = small, poorly fitted or top-dose-only effect, or another doubt; inactive = no such curve, though single readings can be large; an effect the other way counts as inactive or inconclusive. Unless noted, % is set by controls: 0 for no effect and ±100 for the full control effect; potency is the fitted concentration of half-maximal effect.

SMILES | VDR inh | rTrxR1 inhibitor | KAT2A inh | Sfp inh | TrxR1 substrate | GLS inh
CC(C)(C)NC(=O)COC(=O)C1c2ccccc2Oc2ccccc21 | -4% | 7% | -8% | 14% | -1% | 5%
COc1ccc(Br)cc1C1CC(=O)N2CN(Cc3ccccc3)CSC2=C1C#N (stereo not drawn) | 71µM* | ? | ? | 2.2µM* | -2%[57.1 µM] | 0%
O=C(c1cc2nc(-c3ccco3)cc(C(F)(F)F)n2n1)N1CCCCCC1 | -5% | -17% | -9% | 56µM* | 17% | 0%
CCOc1ccccc1N1C(=O)CC(Nc2ccc(N3CCOCC3)cc2)C1=O (stereo not drawn) | -4% | 7.1µM* | -18% | -13% | 6%[57.1 µM] | 14%
Cc1cc2nc(CS)[nH]c2cc1C | ? | -27%[2.29 µM] | 28% | 40µM* | -9%[2.29 µM] | -2%
CC(Sc1nnc(C(F)(F)F)n1C)C(=O)Nc1ccc(N2CCOCC2)cc1 (stereo not drawn) | 11% | 32% | 2% | . | 6% | 29%
O=C(OCC(=O)N1CCCCCC1)c1cccs1 | -9% | 29% | 0% | 21% | 13% | 2%
CC(=C\c1ccccc1)/C=C1/SC(=S)N(CCC(=O)O)C1=O | -22% | -5% | 3% | ? | -10% | 3%
COC(=O)c1ccc(-n2c(CCC(=O)O)ccc2-c2ccc(C)cc2)cc1 | ? | 45µM* | 2% | 5% | 5% | 8%
O=C(c1ccc2c3n(nc2c1)-c1ccc(Cl)cc1CO3)N1CCCCC1 | -15% | -1% | -4% | 56µM* | 0% | -3%
Cn1c(=O)c2c(ncn2CC(=O)N/N=C/C(Cl)=C/c2ccccc2)n(C)c1=O | -22% | -25% | -12% | 2% | -21% | 1%
COc1ccc(NC(=O)c2cc(-c3ccco3)nc3ccccc23)cc1S(=O)(=O)N1CCOCC1 | 28µM* | ? | ? | 5µM* | 1% | ?
Cc1ccc(NC(=O)CN(c2ccccc2)S(=O)(=O)N(C)C)cc1C | 6% | 3%[57.1 µM] | -6% | -3% | -6%[57.1 µM] | -1%
CCCN(CCC)S(=O)(=O)c1ccc(NS(C)(=O)=O)cc1 | -12% | 18%[57.1 µM] | 3% | 14% | 10%[57.1 µM] | 11%
O=C(Cc1sc(Nc2ccccc2)nc1-c1ccccc1)NCc1ccccn1 | 8% | -26% | -4% | 14µM* | 5%[57.1 µM] | ?
Cc1ccc(N2C(=O)CS/C2=C(\C(Cl)=C(Cl)Cl)[N+](=O)[O-])cc1 | 98% | 32µM* | -24% | -28% | 0% | 20%
Cc1ccc(-c2cc(C(=O)N3CCN(c4ccc(F)cc4)CC3)c3ccccc3n2)o1 | 0% | 18%[57.1 µM] | -6% | 25µM* | 11%[57.1 µM] | -10%
Cc1ccc(-n2c(C)csc2=N)cc1 | 14% | 14% | 16% | -9% | 0% | 9%
CC(C)Cc1c2c([nH]c(=S)c1C#N)CCCC2 | ? | -20% | 2% | 2µM* | 4%[0.457 µM] | ?
COc1ccccc1CNc1ccnc(-c2ccccc2CN(C)C)n1 | -2% | . | -5% | 11% | . | .
Cc1cc(C)c(S(=O)(=O)NCC(c2ccco2)S(=O)(=O)c2ccccc2)c(C)c1 (stereo not drawn) | 6% | 4%[57.1 µM] | -10% | . | 6%[57.1 µM] | 5%
CCN(CC)CCC(=O)N1c2ccccc2Sc2ccc(C(F)(F)F)cc21 | 28µM* | . | -3% | 2% | . | 15%
Cc1ccc(CN(C)C(=O)c2cc(Br)c(Br)s2)o1 | -10% | 50µM* | -3% | 79µM* | -4% | -3%
CC(C)=NOCc1cccc(-c2cc(-c3ccccc3)no2)c1 | . | . | . | -5% | . | .
CC(C)(C)c1ccc2c(c1)OC(C(=O)N/N=C\c1ccccn1)CO2 (stereo not drawn) | -14% | 5% | -6% | 10% | -11% | -10%
SMILES | VDR inh | rTrxR1 inhibitor | KAT2A inh | Sfp inh | TrxR1 substrate | GLS inh
COc1ccc(/C=C\C(=O)CC(O)(c2ccccc2)C(F)(F)F)cc1 (stereo not drawn) | 50µM* | -10% | -2%[0.501 µM] | -16% | -2% | 9%
CCOc1ccc2c(c1)c1nnc(SCC(=O)N3CCCCC3C)nc1n2C (stereo not drawn) | -9% | 18%[57.1 µM] | -2% | 7% | 0%[57.1 µM] | 1%
Fc1ccc(NC(=S)NCc2ccccc2)cc1 | -3% | ? | -7% | 16% | -13% | 3%
COc1ccc(C(=O)N/N=C(\C)c2ccc3c(c2)C2C=CCC2C(c2ccccc2)N3)cc1 (stereo not drawn) | -24% | ? | 3% | 79µM* | 7%[57.1 µM] | -16%
O=C1/C(=C/c2cccnc2)SC(=S)N1Cc1ccco1 | -38% | -29%[11.4 µM] | . | . | 6%[11.4 µM] | -1%
O=C(CSc1ccc(Cl)cc1)c1ccco1 | ? | 45µM* | -25% | 45µM* | 6% | 7%
O=c1c2c(-c3ccc([N+](=O)[O-])cc3)csc2nc2n1CCCCC2 | -22% | 21%[57.1 µM] | 13% | -26% | 3%[57.1 µM] | 28%
N#C/C(=C/Nc1ccccc1)c1ccsc1 | 5% | 11% | . | -20% | -6% | 18%
CCCN1C(=O)S/C(=C/c2ccc(N3CCOCC3)o2)C1=O | 89µM* | 28µM* | -11% | 1.3µM* | -13% | -13%
COc1ccc(C=NNc2ccc(S(=O)(=O)Nc3ccccc3C(=O)O)cc2[N+](=O)[O-])c(OC)c1 | 89µM* | 1% | ? | . | -9% | 13%
COc1ccccc1N1CCN(C(=O)CSc2nnc(NC(=O)C3CCC3)s2)CC1 | 0% | 14%[57.1 µM] | -2% | 2% | 9%[57.1 µM] | 10%
COc1cc(CNn2nnnc2N)ccc1OCc1c(Cl)cccc1Cl | -6% | 13% | 5% | 21% | 1% | 13%
O=c1cc(-c2cccc(O)c2O)oc2ccccc12 | . | . | . | 79µM* | . | .
CCC1CCCCN1C(=O)c1cccc(S(=O)(=O)Nc2cc(C(F)(F)F)ccc2Cl)c1 (stereo not drawn) | 3% | 1% | -7% | 34% | -3% | 3%
COc1ccc(C(=S)N2CCN(c3ccccc3Cl)CC2)cc1OC | ? | -13%[57.1 µM] | -12% | 35µM* | -11%[57.1 µM] | 4%
COc1ccccc1C(=O)CSc1n[nH]c(N)n1 | -9% | -10%[57.1 µM] | 2% | 89µM* | 7%[57.1 µM] | 34%
NC(=O)c1ccc(-n2nnnc2Oc2ccccc2C(=O)N2CCOCC2)cc1 | -7% | 12%[57.1 µM] | -3% | 3% | 7%[57.1 µM] | 3%
COCC(C)N=C1NN=C(c2cccs2)C(CC(=O)O)S1 (stereo not drawn) | -22% | -32% | 3% | 35µM* | -5%[57.1 µM] | 0%
CCOC(=O)CCCCCC(=O)Nc1ccc2c(c1)C(=O)N([C@H](C)CO)C[C@H](C)[C@H](CN(C)C(=O)C1CCCCC1)OCCCC[C@@H](C)O2 | . | . | . | . | . | 6%
